PubChem BioAssay AID489018 (Southern Research Specialized Biocontainment Screening …, 2010)
In all, about 2,300 compounds went through this assay and about 350 (15%) were called active. The rule behind the calls is not given here. Not all results are given here. Entries with a potency or affinity are not part of this list.

Assay: HepG2 cell cytotoxicity, dose response, cytotoxicity control for non-replicating M. tuberculosis project (AID 489018);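 note: HepG2 human liver cells; 100% = vehicle-treated cells and 0% = background signal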
Settings: series mostly up to 20 µM; viability: at the top concentration

| SMILES | viability |
| --- | --- |
| c1ccc(Nc2nc(Nc3ccccc3)nc(N3CCNCC3)n2)cc1 | 72.8% (inactive) |
| COc1ccc(CCOC(=O)c2ccc(N)c([N+](=O)[O-])c2)cc1 | 92.9% (inactive) |
| Cc1ccccc1NC(=O)c1nc[nH]c1C(=O)NCc1ccccc1 | 89.2% (inactive) |
| O=C(COC(=O)CCc1c[nH]c2ccccc12)Nc1cc([N+](=O)[O-])ccc1Cl | 97.9% (inactive) |
| C[C@H](NC(=O)c1[nH]cnc1C(=O)Nc1ccccc1)C(=O)OC(C)(C)C | 108% [at 5 µM] (inactive) |
| O=c1c2c(nc3c(-c4ccccc4)c[nH]n13)CCCC2 | 79.2% (inactive) |
| Cc1ccc(-c2noc(CCCC(=O)Nc3cccnc3)n2)cc1 | 102% [at 5 µM] (inactive) |
| CCCCNC(=O)COC(=O)c1cc(F)c(F)cc1Cl | 97.4% (inactive) |
| O=C(/C=C/Nc1ccccc1O)c1ccco1 | 93.7% (inactive) |
| O=C(CCNc1ccc(F)cc1)c1ccco1 | 104% [at 5 µM] (inactive) |
| COc1ccc(C(=O)COC(=O)c2ccccc2O)c(OC)c1 | 97.4% (inactive) |
| CCCS(=O)(=O)c1nnnn1-c1cccc(OC)c1 | 99.5% [at 5 µM] (inactive) |
| CCOC(=O)Cn1cc(C#N)c2cccc(CC)c21 | 95.7% (inactive) |
| CCn1c(NC(=O)c2ccccc2)nc2ccccc21 | 81.6% (inactive) |
| CCOC(=O)COc1ccc2c(c1)c(C(C)=O)c(C)n2Cc1ccccc1 | 102% (inactive) |
| CCOC(=O)C(C)Oc1ccc(OCc2ccccc2)cc1 (stereo unspecified) | 90.2% (inactive) |
| CC(C)(C)NC(=O)c1ccc(NC(=O)c2ccccc2-c2ccccc2C(=O)O)cc1 | 106% (inactive) |
| CSc1ccc(N=Nc2c(C)[nH]n(C)c2=O)cc1 | 82.9% (inactive) |
| Nc1nc2ccccc2n1CCOc1ccccc1Cl | 77.5% (inactive) |
| C/C(=N\NC(=O)c1ccccc1)c1nc2ccccc2n1C | 99.8% [at 5 µM] (inactive) |
| C/C(=N\NC(=O)c1ccc([N+](=O)[O-])c(C)c1)c1ccccc1Cl | 93.5% (inactive) |
| Cc1ccc(N2NC(=O)/C(=C/C=C/c3ccco3)C2=O)cc1C | 93% (inactive) |
| c1ccc(CSc2ccc(-c3ccccn3)nn2)cc1 | 78.7% (inactive) |
| COC(=O)/C(=C1/Oc2cc(C)oc(=O)c2S1)C(F)(F)F | 110% [at 5 µM] (inactive) |
| Cc1ccc(C)c(-c2nnc(NC(=O)c3ccc([N+](=O)[O-])o3)o2)c1 | 91% [at 5 µM] (inactive) |

| SMILES | viability |
| --- | --- |
| O=C(Nc1ccc(S(=O)(=O)N2CCOCC2)cc1)c1ccc([N+](=O)[O-])o1 | 113% [at 5 µM] (inactive) |
| O=C(Nc1ccccc1N1CCN(C(=O)c2ccc(Cl)cc2)CC1)c1ccc([N+](=O)[O-])o1 | 77% (inactive) |
| O=C(Nc1ccc(Cc2ccncc2)cc1)c1ccc([N+](=O)[O-])o1 | 92.2% [at 5 µM] (inactive) |
| O=C(Nc1cccc(Cl)c1N1CCCC1)c1ccc([N+](=O)[O-])o1 | 84.4% (inactive) |
| Cc1ccc(-n2nnnc2CNC(=O)c2ccc([N+](=O)[O-])o2)cc1C | 78.6% (inactive) |
| O=C(Nc1cccc(S(=O)(=O)N2CCCCC2)c1)c1ccc([N+](=O)[O-])o1 | 71.3% [at 5 µM] (inactive) |
| O=C(Nc1nc2c(Cl)cccc2s1)c1ccc([N+](=O)[O-])o1 | 90.5% (inactive) |
| CCNC(=O)COC(=O)c1ccc(-c2nc3ccccc3s2)s1 | 95.6% (inactive) |
| O=C(CCN1CCN(C/C=C/c2ccccc2)CC1)Nc1ccc(Cl)cc1 | 74.9% (inactive) |
| O=C(COc1ccc(F)cc1)N/N=C/c1cccc2cccnc12 | 111% (inactive) |
| CCCn1nnnc1NC(=O)c1ccc2ccccc2c1 | 93.8% (inactive) |
| COCCn1c(C)cc(C(=O)COC(=O)c2ccc([N+](=O)[O-])o2)c1C | 103% (inactive) |
| CC(=O)Oc1c(-c2ccc(Br)o2)oc2ccccc2c1=O | 96.1% (inactive) |
| C=CCn1c(O)c(C2=c3ccccc3=NC2=O)c2ccccc21 | 109% [at 5 µM] (inactive) |
| O=C1c2cc([N+](=O)[O-])cc3cc([N+](=O)[O-])cc(c23)C(=O)N1c1ccccn1 | 95.9% [at 5 µM] (inactive) |
| CCCCNC(=O)COC(=O)c1cc(Br)ccc1Cl | 101% (inactive) |
| O=C(Nc1ncccn1)c1ccc([N+](=O)[O-])o1 | 91% (inactive) |
| O=C(Nc1ccccn1)c1ccc([N+](=O)[O-])o1 | 110% (inactive) |
| O=C(Nc1nc(-c2ccccn2)cs1)c1ccc([N+](=O)[O-])o1 | 110% [at 5 µM] (inactive) |
| O=C(Nc1nccs1)c1ccc(-c2ccc(Cl)cc2)o1 | 91.2% (inactive) |
| O=C(Nc1cccnc1)c1ccc(-c2ccc(Cl)cc2)o1 | 101% (inactive) |
| Cc1ccc(CNC(=O)c2ccc([N+](=O)[O-])o2)cc1 | 86.4% (inactive) |
| CCOC(=O)c1cc(-c2csc(COc3ccc(Cl)cc3)n2)on1 | 96.1% (inactive) |
| Cc1cccc(NC(=O)COC(=O)CCc2c[nH]c3ccccc23)c1C | 109% (inactive) |
| CC(OC(=O)c1ccc2c(=O)n3c(nc2c1)CCCCC3)C(=O)Nc1ccc(Cl)cn1 (stereo unspecified) | 97.6% (inactive) |

| SMILES | viability |
| --- | --- |
| C=CCn1c(NC(=O)c2ccccc2)nc2ccccc21 | 102% [at 5 µM] (inactive) |
| C/C(=N/NC(=O)c1ccncc1)C1=C(O)CC(C)(C)CC1=O | 106% [at 5 µM] (inactive) |
| C=Cc1cccc(NC(=O)COc2ccccc2)c1 | 95.6% (inactive) |
| Cc1ccc(NCCC(=O)c2cccs2)cc1Cl | 108% (inactive) |
| CCOC(=O)COc1ccc2c(c1)c(C(=O)OCC)c(C)n2CC | 102% (inactive) |
| NC(N)=Nc1nc(-c2ccccc2)c2ccccc2n1 | 102% [at 5 µM] (inactive) |
| Cc1cc(C)c2nc(/N=C(\N)NC(=O)Nc3ccccc3)nc(C)c2c1 | 95.2% (inactive) |
| CCC(CC)c1nnc(NC(=O)c2ccc3ccccc3n2)s1 | 80.1% (inactive) |
| Cc1ccc(NC(=O)CO/N=C/c2ccccc2C)c(C)c1 | 92.9% (inactive) |
| CC(=O)CCC1CC(c2ccc(Cl)cc2)=NO1 (stereo unspecified) | 100% (inactive) |
| CCCCCCNC(=O)c1ccc(Br)o1 | 102% (inactive) |
| COc1cccc2cc(C(=O)NCc3ccc(F)cc3)c(=N)oc12 | 119% (inactive) |
| O=[N+]([O-])c1cncc([N+](=O)[O-])c1Nc1ccccc1Cl | 97.8% [at 5 µM] (inactive) |
| Cc1cc(Br)ccc1OCC(=O)NNC(=O)c1cnccn1 | 111% [at 5 µM] (inactive) |
| Cc1ccc(C(=O)C=CNNC(=O)c2ccccc2)cc1 | 98.9% (inactive) |
| Cc1nc(C(=O)Nc2ccccc2)sc1C(=O)Nc1ccccc1 | 91% (inactive) |
| CNC(=O)c1[nH]cnc1C(=O)Nc1ccc(Cl)cc1 | 98.1% (inactive) |
| O=C(CN1CCOCC1)N/N=C/c1ccc(-c2ccc(Br)cc2)o1 | 96.8% (inactive) |
| CCOCC(=O)Nc1ccc(C)c(Cl)c1 | 99.3% (inactive) |
| CCC(C)(C)NC(=O)c1ccc(Br)o1 | 110% (inactive) |
| O=C(Nc1ccccc1)c1ccc(Br)o1 | 110% [at 5 µM] (inactive) |
| O=C(O)CCCCCN1C(=O)/C(=C\c2ccncc2)SC1=S | 90.8% (inactive) |
| CCn1c(-c2ccco2)nc2ccccc21 | 101% (inactive) |
| COc1cccc(COC(=O)c2sc3nc4n(c(=O)c3c2C)CCC4)c1OC | 106% (inactive) |
| Cc1cccc(NC(=O)c2ccc([N+](=O)[O-])s2)n1 | 79.6% (inactive) |

| SMILES | viability |
| --- | --- |
| COc1ccc(NC(=O)c2cnc(SC)nc2)cc1 | 87.5% (inactive) |
| Cc1ccccc1-n1sc2cc(F)ccc2c1=O | 90.2% (inactive) |
| CN(CCCCOc1ccc(F)cc1)Cc1ccccc1 | 102% (inactive) |
| O=C(Nc1ccn(Cc2ccccc2)n1)c1ccc(F)cc1 | 107% [at 5 µM] (inactive) |
| O=C(CCN1C(=O)S/C(=C\c2ccc(F)cc2)C1=O)Nc1ccc(C(=O)O)c(O)c1 | 102% (inactive) |
| FC(F)(Cl)c1nnc2ccc(Cl)nn12 | 78% (inactive) |
| Cn1c(SCc2c(F)cccc2Cl)nc2c(c1=O)SCC2 | 92.9% (inactive) |
| O=C(Oc1ccccc1)c1cc2ccccc2o1 | 110% [at 5 µM] (inactive) |
| COC(=O)c1ccc2c(c1O)C(=O)c1ccccc1C2=O | 102% [at 5 µM] (inactive) |
| COc1ccc(-c2[nH]ncc2CN2CCCCCCC2)c(OC)c1 | 97.7% (inactive) |
| Cc1noc2ncnc(Sc3ccccc3Cl)c12 | 111% (inactive) |
| O=C(N/N=C/c1ccc(Br)s1)c1ccncc1 | 90% (inactive) |
| Cc1ccc(/C=N/NC(=O)c2ccncc2)s1 | 107% (inactive) |
| O=C(Nc1nccs1)c1ccc2ccccc2c1 | 91.4% (inactive) |
| CC(C)(C)c1ccc(-c2nc(C#N)c(NCCCn3ccnc3)o2)cc1 | 101% (inactive) |
| O=[N+]([O-])c1ccc(Nc2ccccc2)c2nonc12 | 109% (inactive) |
| O=[N+]([O-])c1ccc(Nc2ccccc2O)c2nonc12 | 98.6% (inactive) |
| C#CCSc1nnc(-c2ccc(C)cc2)o1 | 93.6% (inactive) |
| c1ccc(CNCCC(Cc2ccccc2)c2ccco2)cc1 (stereo unspecified) | 76.4% (inactive) |
| O=C(Nc1ccc(Cl)cc1Cl)c1cccc(N2C(=O)C=CC2=O)c1 | 99.2% (inactive) |
| c1ccc2[nH]c(NC3=NCCC3)nc2c1 | 103% (inactive) |
| Cc1cccc(OCCCCc2c(C)n[nH]c2C)c1 | 89.6% (inactive) |
| O=C(NC(=S)N1CCN(Cc2ccc3c(c2)OCO3)CC1)c1ccc(Cl)cc1 | 83.1% (inactive) |
| COc1cc(/C=N/NC(=O)c2ccccn2)ccc1OC(=O)c1cccs1 | 92.5% (inactive) |
| C/C(=N\Nc1cccc2cccnc12)c1ccccn1 | 82.3% (inactive) |

| SMILES | viability |
| --- | --- |
| COc1ccc(C(=O)Nc2ccccc2C(=O)N/N=C/c2ccco2)cc1 | 83% (inactive) |
| O=C(COc1ccc(Cl)cc1)NNC(=O)c1ccccn1 | 105% (inactive) |
| COc1ccccc1/C=C/C=N/NC(=O)c1ccncc1 | 96.1% (inactive) |
| C/C(=N\Nc1ccc(Cl)cc1)c1ccccn1 | 90.1% (inactive) |
| C/C(=N\NC(=O)CCCNc1ccc(C)cc1)c1ccccn1 | 76.5% [at 5 µM] (inactive) |
| O=C(N/N=C/c1ccccn1)c1ccccc1 | 87.5% (inactive) |
| COc1ccc(N2C(=O)C(F)(F)C2c2cccc(F)c2)cc1 (stereo unspecified) | 93.6% (inactive) |
| Cc1ccc(-c2nnc(NC(=O)c3ccco3)o2)c(C)c1 | 94.2% (inactive) |
| Cc1ccc(S(=O)(=O)/N=C(\CCl)N2CCOCC2)cc1 | 100% (inactive) |
| O=C(N/N=C/c1cccc2cccnc12)[C@H]1C[C@@H]1c1ccccc1 | 92.1% (inactive) |
| CC(C)c1ccc(/C=N/NC(=O)c2ccccn2)cc1 | 96.6% (inactive) |
| O=C(CCc1c[nH]c2ccccc12)Nc1ncccc1O | 99.2% (inactive) |
| O=C(Nc1ccc(Br)cc1)c1cc([N+](=O)[O-])cc([N+](=O)[O-])c1 | 96.6% (inactive) |
| Nc1ccccc1C#CC(=O)c1ccccc1 | 114% (inactive) |
| COc1ccc(-c2cc(C(F)(F)F)nc(S(C)(=O)=O)n2)cc1 | 119% [at 5 µM] (inactive) |
| COC(=O)COc1ccc(-c2ccccc2)cc1C=O | 93.7% (inactive) |
| CCOC(=O)c1ccsc1NC(=O)CCS(=O)(=O)c1ccccc1 | 101% [at 5 µM] (inactive) |
| COc1ccc(OCCOC(=O)CCS(=O)(=O)c2ccc(C)cc2)cc1 | 107% [at 5 µM] (inactive) |
| COc1ccc(C(=O)Cn2c(C)nc([N+](=O)[O-])c2Br)cc1 | 89.7% (inactive) |
| O=C(COc1ccccc1)NC1CCCCC1 | 107% (inactive) |
| Cc1ccc2nc(/N=C(\N)NC(=O)NC3CCCCC3)nc(C)c2c1 | 83.8% (inactive) |
